Laboratory results published in the supplement of paper PMC11732987, “Enantioselective OTUD7B fragment discovery through chemoproteomics screening and high-throughput optimisation” (Communications Chemistry, 2025).

Key:
Assay in all cases: log2 ratio of Biotin-Ahx-Ub-VS probe labelling (fragment/DMSO); higher = less target engagement (more negative = stronger competition), active = hit call of the paper (q ≤ 0.05, log2 ratio ≤ -1)
Conditions in all cases: compound concentration: 200 uM; treatment time: 3 h
USP19 = molecular target: T1, USP19 (UniProt O94966)
T1 sequence (whole entry): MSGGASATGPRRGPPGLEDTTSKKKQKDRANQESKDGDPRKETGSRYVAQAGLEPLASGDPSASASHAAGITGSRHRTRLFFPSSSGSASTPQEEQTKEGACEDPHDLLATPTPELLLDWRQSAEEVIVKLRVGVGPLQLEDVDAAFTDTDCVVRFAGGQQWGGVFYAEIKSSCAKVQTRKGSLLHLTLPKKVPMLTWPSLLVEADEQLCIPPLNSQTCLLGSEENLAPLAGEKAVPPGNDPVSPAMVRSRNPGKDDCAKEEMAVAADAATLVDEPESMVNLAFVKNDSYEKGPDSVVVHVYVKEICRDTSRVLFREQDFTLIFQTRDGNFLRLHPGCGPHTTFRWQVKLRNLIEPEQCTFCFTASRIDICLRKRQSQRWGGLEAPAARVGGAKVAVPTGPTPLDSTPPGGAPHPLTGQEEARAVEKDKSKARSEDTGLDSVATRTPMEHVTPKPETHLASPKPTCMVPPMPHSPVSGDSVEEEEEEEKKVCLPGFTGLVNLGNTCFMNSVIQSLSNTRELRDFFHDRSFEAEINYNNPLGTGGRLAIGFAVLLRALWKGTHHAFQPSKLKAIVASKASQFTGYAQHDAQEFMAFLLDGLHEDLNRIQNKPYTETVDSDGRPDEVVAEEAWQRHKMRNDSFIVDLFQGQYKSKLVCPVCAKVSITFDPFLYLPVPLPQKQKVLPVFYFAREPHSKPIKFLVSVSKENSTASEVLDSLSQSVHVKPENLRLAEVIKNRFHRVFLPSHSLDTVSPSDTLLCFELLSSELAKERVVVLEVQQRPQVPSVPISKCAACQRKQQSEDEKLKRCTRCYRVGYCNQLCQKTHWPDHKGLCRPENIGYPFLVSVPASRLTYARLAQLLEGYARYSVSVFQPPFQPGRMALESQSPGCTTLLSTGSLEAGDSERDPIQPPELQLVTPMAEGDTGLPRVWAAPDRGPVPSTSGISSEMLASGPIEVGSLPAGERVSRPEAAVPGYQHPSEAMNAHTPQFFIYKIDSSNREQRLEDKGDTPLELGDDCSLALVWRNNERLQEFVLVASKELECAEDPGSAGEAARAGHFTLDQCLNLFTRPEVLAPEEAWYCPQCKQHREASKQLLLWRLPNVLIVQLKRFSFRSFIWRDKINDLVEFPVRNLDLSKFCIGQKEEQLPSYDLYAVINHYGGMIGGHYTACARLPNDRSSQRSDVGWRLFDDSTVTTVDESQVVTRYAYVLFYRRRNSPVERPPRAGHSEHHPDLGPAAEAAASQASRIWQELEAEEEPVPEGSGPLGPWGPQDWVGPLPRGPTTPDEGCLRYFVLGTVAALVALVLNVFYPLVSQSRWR
How it was run: (§1)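 Values give the average log2 ratio of fragment to vehicle, assessed by unpaired t-test on global-median-normalised Spectronaut label-free quantities. Proteins needed ≥2 unique peptides. HEK293T lysate (495 µg per sample) was treated in triplicate with fragment at 200 µM or vehicle for 3 h and then with Biotin-Ahx-Ub-VS at 0.5 µM final for 1 h. Labelled DUBs were NeutrAvidin-enriched, digested and run by diaPASEF LC-MS/MS.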

USP22 = molecular target: T2, USP22 (UniProt Q9UPT9)
T2 sequence (whole entry): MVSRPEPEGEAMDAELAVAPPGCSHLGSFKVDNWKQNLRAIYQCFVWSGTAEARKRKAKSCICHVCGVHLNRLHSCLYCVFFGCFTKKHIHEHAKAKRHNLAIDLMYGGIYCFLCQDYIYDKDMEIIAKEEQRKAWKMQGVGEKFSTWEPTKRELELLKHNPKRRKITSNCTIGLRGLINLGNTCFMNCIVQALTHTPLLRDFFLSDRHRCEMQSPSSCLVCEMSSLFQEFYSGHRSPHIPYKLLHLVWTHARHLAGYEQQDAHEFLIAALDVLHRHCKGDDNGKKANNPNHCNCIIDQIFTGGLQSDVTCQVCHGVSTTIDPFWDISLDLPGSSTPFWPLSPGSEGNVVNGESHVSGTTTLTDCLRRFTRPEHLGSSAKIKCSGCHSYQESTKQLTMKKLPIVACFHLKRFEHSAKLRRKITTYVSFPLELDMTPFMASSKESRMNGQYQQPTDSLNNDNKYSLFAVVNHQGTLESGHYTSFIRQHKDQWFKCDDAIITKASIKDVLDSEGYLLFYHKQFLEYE
How it was run: as §1

USP24 = USP24 (UniProt Q9UPU5)
Sequence of USP24 (Q9UPU5 whole entry): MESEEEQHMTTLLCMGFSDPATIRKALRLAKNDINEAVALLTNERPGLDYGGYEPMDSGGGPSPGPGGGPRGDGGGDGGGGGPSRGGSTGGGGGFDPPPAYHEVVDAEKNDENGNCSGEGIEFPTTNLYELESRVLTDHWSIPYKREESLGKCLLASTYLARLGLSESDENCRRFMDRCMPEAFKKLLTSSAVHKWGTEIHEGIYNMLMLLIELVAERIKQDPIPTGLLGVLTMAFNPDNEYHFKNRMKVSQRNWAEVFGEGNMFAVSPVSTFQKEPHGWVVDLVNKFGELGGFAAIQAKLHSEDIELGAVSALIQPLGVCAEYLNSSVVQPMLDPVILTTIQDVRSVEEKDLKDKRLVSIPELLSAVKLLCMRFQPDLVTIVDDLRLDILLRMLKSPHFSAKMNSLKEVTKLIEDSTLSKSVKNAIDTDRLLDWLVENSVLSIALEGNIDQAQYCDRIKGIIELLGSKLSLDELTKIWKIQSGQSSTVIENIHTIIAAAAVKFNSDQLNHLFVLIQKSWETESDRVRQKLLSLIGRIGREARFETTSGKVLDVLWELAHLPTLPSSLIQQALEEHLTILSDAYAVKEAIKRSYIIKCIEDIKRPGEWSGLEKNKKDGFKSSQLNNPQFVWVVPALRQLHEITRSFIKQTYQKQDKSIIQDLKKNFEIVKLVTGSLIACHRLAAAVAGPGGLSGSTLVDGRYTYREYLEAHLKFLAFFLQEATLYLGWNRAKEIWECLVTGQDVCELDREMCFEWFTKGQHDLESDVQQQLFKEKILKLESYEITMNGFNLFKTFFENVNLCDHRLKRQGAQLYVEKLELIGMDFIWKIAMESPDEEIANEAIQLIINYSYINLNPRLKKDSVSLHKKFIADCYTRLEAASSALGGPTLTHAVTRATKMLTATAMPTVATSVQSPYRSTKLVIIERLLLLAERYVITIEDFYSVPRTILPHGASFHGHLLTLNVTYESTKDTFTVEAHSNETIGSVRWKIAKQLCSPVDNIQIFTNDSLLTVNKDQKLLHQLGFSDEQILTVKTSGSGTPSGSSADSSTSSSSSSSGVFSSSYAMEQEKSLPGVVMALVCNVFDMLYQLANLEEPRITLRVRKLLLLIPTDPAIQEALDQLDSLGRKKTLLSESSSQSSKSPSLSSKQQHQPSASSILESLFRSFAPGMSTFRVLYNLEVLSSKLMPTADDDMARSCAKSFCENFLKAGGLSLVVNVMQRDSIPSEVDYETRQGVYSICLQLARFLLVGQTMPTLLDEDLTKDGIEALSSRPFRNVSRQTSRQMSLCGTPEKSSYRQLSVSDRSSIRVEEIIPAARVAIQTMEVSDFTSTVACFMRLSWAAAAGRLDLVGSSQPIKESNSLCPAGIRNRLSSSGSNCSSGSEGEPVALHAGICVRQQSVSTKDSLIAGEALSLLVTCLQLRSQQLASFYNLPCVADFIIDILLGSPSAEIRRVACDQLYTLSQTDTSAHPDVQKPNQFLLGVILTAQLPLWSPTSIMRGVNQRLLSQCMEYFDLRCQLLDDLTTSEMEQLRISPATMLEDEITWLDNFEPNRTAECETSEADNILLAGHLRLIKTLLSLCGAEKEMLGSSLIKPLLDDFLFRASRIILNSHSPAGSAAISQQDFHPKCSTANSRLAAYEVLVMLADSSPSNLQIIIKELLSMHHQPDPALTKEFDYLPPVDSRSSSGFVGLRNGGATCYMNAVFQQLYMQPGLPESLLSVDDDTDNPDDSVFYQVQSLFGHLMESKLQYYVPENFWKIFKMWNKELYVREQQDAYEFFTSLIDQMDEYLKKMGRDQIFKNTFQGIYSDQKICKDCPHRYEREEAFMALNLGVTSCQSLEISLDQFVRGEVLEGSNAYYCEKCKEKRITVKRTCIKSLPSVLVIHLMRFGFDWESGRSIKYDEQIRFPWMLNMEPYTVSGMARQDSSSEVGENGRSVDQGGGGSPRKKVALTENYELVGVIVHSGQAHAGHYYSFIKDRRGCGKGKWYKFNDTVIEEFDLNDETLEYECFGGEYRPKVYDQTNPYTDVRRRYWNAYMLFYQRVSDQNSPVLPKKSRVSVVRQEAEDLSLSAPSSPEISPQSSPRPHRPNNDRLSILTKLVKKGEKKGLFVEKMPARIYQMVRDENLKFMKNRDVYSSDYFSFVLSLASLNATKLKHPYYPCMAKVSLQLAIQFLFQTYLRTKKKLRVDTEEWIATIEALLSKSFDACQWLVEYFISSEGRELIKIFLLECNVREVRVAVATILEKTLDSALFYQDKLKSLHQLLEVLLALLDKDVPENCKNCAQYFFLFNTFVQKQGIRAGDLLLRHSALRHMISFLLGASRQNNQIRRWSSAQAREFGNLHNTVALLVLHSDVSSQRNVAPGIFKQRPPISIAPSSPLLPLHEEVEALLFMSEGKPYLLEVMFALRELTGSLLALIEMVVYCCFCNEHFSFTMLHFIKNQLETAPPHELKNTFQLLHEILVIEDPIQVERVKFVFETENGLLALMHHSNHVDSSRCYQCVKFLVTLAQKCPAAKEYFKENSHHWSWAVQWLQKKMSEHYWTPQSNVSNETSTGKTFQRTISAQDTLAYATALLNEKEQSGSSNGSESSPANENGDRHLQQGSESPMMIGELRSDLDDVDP
How it was run: as §1

USP25 = molecular target: T3, USP25 (UniProt Q9UHP3)
T3 sequence (whole entry): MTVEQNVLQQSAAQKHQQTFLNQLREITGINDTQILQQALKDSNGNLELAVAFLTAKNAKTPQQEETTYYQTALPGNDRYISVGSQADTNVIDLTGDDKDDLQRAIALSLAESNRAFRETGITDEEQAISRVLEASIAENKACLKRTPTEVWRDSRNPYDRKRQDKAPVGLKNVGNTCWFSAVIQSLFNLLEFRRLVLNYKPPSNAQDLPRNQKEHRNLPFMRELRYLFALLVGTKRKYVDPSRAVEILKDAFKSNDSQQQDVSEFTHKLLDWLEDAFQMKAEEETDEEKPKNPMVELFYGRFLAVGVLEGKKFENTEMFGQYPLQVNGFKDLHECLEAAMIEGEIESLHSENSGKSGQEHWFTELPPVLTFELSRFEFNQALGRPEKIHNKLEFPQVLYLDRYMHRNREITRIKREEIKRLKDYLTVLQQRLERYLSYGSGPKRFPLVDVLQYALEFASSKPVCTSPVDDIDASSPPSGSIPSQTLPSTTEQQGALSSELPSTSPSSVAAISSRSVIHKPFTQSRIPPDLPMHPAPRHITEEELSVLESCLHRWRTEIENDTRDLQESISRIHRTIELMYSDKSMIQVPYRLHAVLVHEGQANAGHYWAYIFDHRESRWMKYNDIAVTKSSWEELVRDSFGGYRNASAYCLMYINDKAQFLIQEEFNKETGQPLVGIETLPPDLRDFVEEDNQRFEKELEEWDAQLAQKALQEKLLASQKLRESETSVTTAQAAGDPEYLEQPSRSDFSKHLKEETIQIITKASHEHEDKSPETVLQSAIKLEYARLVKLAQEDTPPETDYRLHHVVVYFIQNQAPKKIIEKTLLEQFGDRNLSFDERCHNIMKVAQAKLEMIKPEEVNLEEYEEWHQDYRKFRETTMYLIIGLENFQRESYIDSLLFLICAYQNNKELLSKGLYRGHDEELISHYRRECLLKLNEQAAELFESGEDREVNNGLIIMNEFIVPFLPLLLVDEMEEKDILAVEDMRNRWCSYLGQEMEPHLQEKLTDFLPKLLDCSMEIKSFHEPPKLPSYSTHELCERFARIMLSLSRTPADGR
How it was run: as §1

USP28 = molecular target: T4, USP28 (UniProt Q96RU2)
T4 sequence (whole entry): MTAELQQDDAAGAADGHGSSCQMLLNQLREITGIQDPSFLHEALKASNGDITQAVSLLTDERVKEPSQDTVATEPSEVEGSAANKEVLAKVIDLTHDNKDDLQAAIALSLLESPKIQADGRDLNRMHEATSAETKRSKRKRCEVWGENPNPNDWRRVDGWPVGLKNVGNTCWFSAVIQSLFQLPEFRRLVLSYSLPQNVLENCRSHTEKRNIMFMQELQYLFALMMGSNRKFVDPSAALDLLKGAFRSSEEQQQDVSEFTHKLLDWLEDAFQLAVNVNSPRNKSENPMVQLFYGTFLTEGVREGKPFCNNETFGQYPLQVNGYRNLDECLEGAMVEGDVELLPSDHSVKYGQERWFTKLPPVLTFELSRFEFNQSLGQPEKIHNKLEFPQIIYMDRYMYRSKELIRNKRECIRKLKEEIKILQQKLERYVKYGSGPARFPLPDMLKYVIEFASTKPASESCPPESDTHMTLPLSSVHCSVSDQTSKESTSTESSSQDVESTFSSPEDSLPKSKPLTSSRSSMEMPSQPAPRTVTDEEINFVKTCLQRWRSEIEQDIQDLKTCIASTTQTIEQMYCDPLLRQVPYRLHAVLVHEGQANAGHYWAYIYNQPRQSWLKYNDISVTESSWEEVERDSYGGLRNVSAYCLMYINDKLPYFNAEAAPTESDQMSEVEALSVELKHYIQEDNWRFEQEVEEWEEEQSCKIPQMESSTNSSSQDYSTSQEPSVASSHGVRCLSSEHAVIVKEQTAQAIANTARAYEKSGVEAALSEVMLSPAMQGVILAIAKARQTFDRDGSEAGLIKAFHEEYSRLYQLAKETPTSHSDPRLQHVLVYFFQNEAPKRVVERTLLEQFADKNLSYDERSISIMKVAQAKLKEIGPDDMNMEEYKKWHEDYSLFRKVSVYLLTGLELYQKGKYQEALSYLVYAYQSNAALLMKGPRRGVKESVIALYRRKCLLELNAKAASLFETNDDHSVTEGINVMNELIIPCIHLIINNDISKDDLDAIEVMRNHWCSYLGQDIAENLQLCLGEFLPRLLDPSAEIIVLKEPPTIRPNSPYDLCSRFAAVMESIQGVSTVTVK
How it was run: as §1

Measured: log2 ratio of Biotin-Ahx-Ub-VS probe labelling

Cc1cnc2[nH]cc(CCNC(=O)CCl)c2c1
inactive: USP19 -0.044 | USP22 -0.375 | USP24 -0.209 | USP25 -0.347 | USP28 -0.759
